GPT2 inhibitor – Primary qHTS assay for inhibitors of Glutamate pyruvate transaminase 2 (GPT2). Alanine aminotransferase 2 (Homo sapiens), Q8TD30. 0.25% of 100,000 active. Potency, µM (doses to about 57.7 µM), inactives show at the top dose activity change, negative = inhibition, most hits filed as inhibitors. AID 1671188, 2021. Recombinant GPT2, coupled pyruvate oxidase/HRP Amplex Red fluorescence; note: nearly all actives have a fitted effect of over 60% in size
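GPT2 10ng/uL, a-KG 250uM, L-Ala 2mM, HEPES pH7.5 + 0.0001% Tween; 30 min RT. Then Amplex mix (PO/HRP/ThPP), 30 min RT dark, fluorescence. AOA 50uM used as positive control.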
NPR1 antag – Natriuretic polypeptide receptor (hNpr1) antagonism - Primary qHTS; HEK293 hNpr1 GloSensor cGMP, ANP-stimulated luminescence; Potency, µM (highest dose often 46.3 µM), without a hit: top-dose activity change, negative = inhibition, most hits filed as inhibitors; 1.6% of 76,000 active; Atrial natriuretic peptide receptor 1 (Homo sapiens), P16066; calls by dose curve; note: nearly all actives have a fitted effect of over 60% in size
Target sequence (P16066 whole entry, looked up): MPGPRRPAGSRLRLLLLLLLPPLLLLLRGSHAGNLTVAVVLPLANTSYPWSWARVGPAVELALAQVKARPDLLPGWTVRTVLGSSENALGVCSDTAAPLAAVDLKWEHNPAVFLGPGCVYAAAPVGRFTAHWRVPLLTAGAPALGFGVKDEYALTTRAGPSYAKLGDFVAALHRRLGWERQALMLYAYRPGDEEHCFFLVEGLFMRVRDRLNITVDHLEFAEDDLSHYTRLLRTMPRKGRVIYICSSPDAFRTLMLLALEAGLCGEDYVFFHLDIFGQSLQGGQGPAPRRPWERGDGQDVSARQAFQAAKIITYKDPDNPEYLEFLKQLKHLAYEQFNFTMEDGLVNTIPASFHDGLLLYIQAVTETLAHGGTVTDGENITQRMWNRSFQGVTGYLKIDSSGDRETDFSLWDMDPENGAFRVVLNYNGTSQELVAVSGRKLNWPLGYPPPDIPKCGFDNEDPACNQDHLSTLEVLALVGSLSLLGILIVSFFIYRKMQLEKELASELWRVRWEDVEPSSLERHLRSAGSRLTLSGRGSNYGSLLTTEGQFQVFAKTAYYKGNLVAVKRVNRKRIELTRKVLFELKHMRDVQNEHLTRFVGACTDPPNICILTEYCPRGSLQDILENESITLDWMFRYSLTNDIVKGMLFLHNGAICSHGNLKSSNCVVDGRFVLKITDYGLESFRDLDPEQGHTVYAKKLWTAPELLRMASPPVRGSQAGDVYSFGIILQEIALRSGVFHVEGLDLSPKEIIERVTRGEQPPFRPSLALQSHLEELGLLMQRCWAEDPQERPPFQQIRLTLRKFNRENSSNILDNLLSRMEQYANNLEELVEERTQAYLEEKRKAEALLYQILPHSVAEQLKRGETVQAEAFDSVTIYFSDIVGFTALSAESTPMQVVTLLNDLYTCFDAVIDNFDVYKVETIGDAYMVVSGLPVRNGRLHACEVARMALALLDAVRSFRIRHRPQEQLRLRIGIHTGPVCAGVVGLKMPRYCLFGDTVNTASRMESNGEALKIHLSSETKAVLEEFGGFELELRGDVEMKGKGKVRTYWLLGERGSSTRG
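HEK293 cells stably expressing human Npr1 and cGMP GloSensor pGS-40F, loaded 2 h with 2% GloSensor reagent, given compound 30 min at room temperature. Luminescence read before and 20 min after 0.1 nM hNppA.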
HEK cytotox – Cytotoxic Profiling in HEK 293 Cell Line of Diverse Libraries Using Quantitative High-Throughput Screening | AID 1345083, 2018 | 6.6% of 94,000 active | Potency, µM (titrated, usually from 115 µM), for inactives: at the top dose activity change, negative = cytotoxicity, most hits filed as inhibitors | HEK 293 viability, ATP luminescence (CellTiter-Glo), 48-72 h; note: nearly all actives have a fitted effect of over 60% in size
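HEK 293 cells seeded at 250 cells/well were exposed to compound for 48 or 72 hr at 37 degree Celsius. Viability taken as ATP content by CellTiter-Glo luminescence.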
Luciferase inh – Firefly luciferase inhibition profiling of diverse chemical library using quantitative high-throughput screening; Luciferin 4-monooxygenase (Photinus pyralis), P08659; purified P. pyralis luciferase, luminescence, biochemical; Potency, µM (titrated, usually from 115 µM), actives largely listed as inhibitors; 2.5% of 76,000 active; note: nearly all actives have a fitted effect of over 65% in size
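Purified P. pyralis luciferase (10nM final) in 50mM Tris acetate pH 7.5, 10mM Mg acetate, 0.01% Tween-20, 0.05% BSA with 10uM D-luciferin and 10uM ATP. Compounds titrated qHTS. Luminescence imaged on CCD.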
NIH3T3 tox – Cytotoxic Profiling in NIH 3T3 Cell Line of Diverse Libraries Using Quantitative High-Throughput Screening | AID 1345082, 2018 | Potency, µM (series often up to 96.7 µM), without a hit: at the top dose activity change, negative = cytotoxicity, hits mostly inhibitors | 4.3% of 94,000 active | NIH 3T3 viability, CellTiter-Glo ATP luminescence, 48-72 h; note: nearly all actives have a fitted effect of over 55% in size
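Viability of NIH 3T3 cells after 48 or 72 hr compound treatment at 37 °C was assessed by CellTiter-Glo, with luminescence imaged following a 10 min room-temperature step.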
Active calls of the source: *; i = inactive; u = inconclusive; x = not tested or not shown; ! = a repeat was not active; [ ] = dose if it differs, or a comment. Sampled rows, rich in hits. Any-hit rate of the full collection: about 10%. Unless noted, calls come from the whole dose curve; as a rule, active = well fitted curve in the direction sought with a large enough effect; inconclusive = small, poorly fitted or top-dose-only effect, or another doubt; inactive = no such curve, though single readings can be large; an effect the other way counts as inactive or inconclusive. % is set by controls: 0 for no effect and ±100 for the full control effect; potency is the fitted concentration of half-maximal effect.

SMILES	GPT2 inhibitor	NPR1 antag	HEK cytotox	Luciferase inh	NIH3T3 tox
COc1ccc(NC(=O)c2cccc3c2CCN3C(=O)Nc2ccc(F)cc2)cc1	i	1.6%	u	u	-11.8%
O=C(NC1CCCCC1)O[C@@H]1CO[C@H]2[C@@H]1OC[C@@H]2n1nnnc1SCc1ccco1	i	-3.8%	u	i	-1.0%
COc1ccccc1Nc1ccnc(N2CCN(C(=O)c3ccccc3)CC2)n1	4.7%	x	u	x	35.5µM*
COc1cccc(-c2cccc(CN)c2)c1	-6.0%[88.5 µM]	x	-26.1%[172 µM]	x	u
N#Cc1cccc(C(=O)N2CCNc3cnc(Nc4cccc(F)c4)nc3C2)c1	i	28.2µM*	u	i	u
CC(C)CCN1CCC2(COc3ccccc3C(=O)N2)C1 (centres undefined)	i	-3.1%[70.6 µM]	u	i	100µM*
COCCNC(=O)Cc1csc2nc(C)c(-c3cc(C)n(-c4ccccc4F)n3)c(=O)n12	i	1.5%	i	i	2.2%
CC(C)n1cc(-c2cc(C(=O)N(C)Cc3cccnc3)c3cc(F)ccc3n2)cn1	-8.7%[11.5 µM]	-2.1%	u	35.5µM*	-18.6%
O=C(NCC(F)F)C1CCCN(Cc2cccc(-c3ccc(F)cc3F)c2)C1 (centres undefined)	-9.7%	x	u	x	u
Cc1ccc2cc(CCC(=O)NCc3ccco3)c(=O)[nH]c2c1	i	-7.4%	-4.2%	i	-3.8%
O[C@@H]1C[C@@H](c2nc(-c3ccc4c(c3)OCO4)no2)N(Cc2ccncc2)C1	i	u	89.1µM*	u	u
CCOC(=O)c1ccc(NC(=O)N2Cc3[nH]cnc3C[C@H]2c2nc(-c3ccc4c(c3)OCO4)no2)cc1	-5.6%	-3.3%	u	39.8µM*	28.2µM*
Cn1cc(CN2Cc3c(cc(N4CCOCC4)nc3-c3cccc(F)c3)C2=O)cn1	i	-23.5%[70.6 µM]	89.1µM*	i	u
O=C(c1ccc(CCC2COc3ccccc3O2)cc1)N1CCCCC1 (centres undefined)	-5.5%	u	u	35.5µM*	u
COCCNC(=O)C1CCCN(Cc2cccc(-c3ccccc3OC)c2)C1 (centres undefined)	-3.1%	x	u	x	u
COc1ccccc1-c1cccc(CN2CCCC(C(=O)NCc3ccc(C(F)(F)F)cc3)C2)c1 (centres undefined)	u	x	17.8µM*	x	22.4µM*
COc1ccc(NC(=O)c2ccc(-c3ncc4cnc(C5=CCOCC5)cn34)cc2)cn1	i	-15.9%[70.6 µM]	u	i	31.6µM*
COc1cccc(S(=O)(=O)N2CCC(c3noc(-c4cnccn4)n3)C2)c1 (centres undefined)	0.6%	1.5%	5.2%	i	u
O=C1c2cnc(-c3ccsc3)nc2OCCN1c1cccc(C(F)(F)F)c1	-20.2%[88.5 µM]	u	100µM*	63.1µM*	112µM*
CC(CCNC(=O)c1cc(S(N)(=O)=O)ccc1F)N1CCN(C)CC1 (centres undefined)	i	-1.3%	-30.5%	i	-16.0%
Cc1noc(-c2nc(-c3cccc(Br)c3)no2)n1	-8.6%	-15.3%	u	u	-0.1%
O=C(c1ccccc1)N1CCC(c2nc(C3CCOCC3)no2)C1 (centres undefined)	-3.0%	0.0%	8.2%	i	i
COc1ccc(-c2cc(C[C@@H]3CC[C@H](O)[C@@H](CN(Cc4cccc(OC)c4)Cc4cccc(OC)c4)O3)no2)cc1	u	11.2µM*	u	u	u
Cc1ccc(NC(=O)N2CCC(c3cc(-c4cccc(C)c4)n[nH]3)CC2)cc1	i	-19.0%	u	i	u
NC[C@H]1O[C@@H]2C[C@@H](CC(=O)N3CCOCC3)O[C@@H]2[C@@H]1O	u	0.6%[70.6 µM]	i	i	3.9%[230 µM]
SMILES	GPT2 inhibitor	NPR1 antag	HEK cytotox	Luciferase inh	NIH3T3 tox
COc1ccc2cc(C3CN(C(=O)c4cc(C(C)=O)n[nH]4)CCO3)ccc2c1 (centres undefined)	0.8%	u	u	u	u
O=S(=O)(c1cccc2ccccc12)n1ccc2ccc(N3CCN4CCCC4C3)cc21 (centres undefined)	i	x	x	x	x
COc1cccc(-c2cc(C3CCN(C(=O)Nc4ccc(F)cc4F)CC3)[nH]n2)c1	-2.3%	-14.6%	u	i	u
CC(C)Cn1ccc2c(NC(=O)CC[C@H]3NC(=O)c4ccccc4NC3=O)cccc21	i	-12.4%	u	u	-16.1%
Cc1cc(CN(C)c2ccc(-c3nc(COc4ccccc4)no3)cn2)on1	-8.1%	15.8µM*	u	u	u
Cc1nn(-c2ccccn2)c(C)c1[C@@H]1C=C[C@@H](NC(=O)C2CCCCC2)C1	-31.4%[88.5 µM]	-7.9%[70.6 µM]	u	i	u
c1cc(-c2noc([C@@H]3CCCN3Cc3ncc[nH]3)n2)cc(N2CCCC2)n1	i	-27.3%[70.6 µM]	100µM*	i	u
O=C1CCN(Cc2ccncc2)CCCC(C(=O)Nc2cccnc2)CCN1 (centres undefined)	i	1.3%	i	i	i
COc1ccc(S(=O)(=O)N2CC(c3nc(Cc4cccnc4)no3)C2)cc1	4.7%	x	u	x	-23.2%
COc1ccc(CN2CCNc3cc(-c4ccccc4)ncc3C2)cc1	-9.2%[88.5 µM]	-20.1%[70.6 µM]	50.1µM*	u	u
O=C(NCc1ccccc1)C1CCC(=O)N1C1CCN(C(=O)c2ccc(Cl)cc2)CC1 (centres undefined)	i	-10.5%	u	i	-11.1%
CCCNC(=O)N1CC(Oc2ccc(-c3nc(-c4ccccc4)no3)cc2)C1	i	0.398µM*	-50.7%	u	-41.1%
CCn1ccnc1CN(C)Cc1cn(Cc2ccccc2)nc1-c1cc2ccccc2o1	i	-21.2%	44.7µM*	i	39.8µM*
CC(=O)Oc1ccccc1C(=O)Nc1ccc2c(c1)CN(Cc1ccc(Cl)cc1)C(=O)C(C)O2 (centres undefined)	-6.3%	u	u	i	25.1µM*
O=C(NCc1ccc(F)cc1)C1CN(C2CCCCC2)C(=O)N1 (centres undefined)	i	x	-2.1%[172 µM]	x	-15.9%[138 µM]
Cc1cccc(CN2CCNc3cnc(-c4ccccc4)cc3C2)c1	i	-25.5%[70.6 µM]	u	i	u
COc1ccc2nc(C[C@@H]3C[C@@H](C(C)C)[C@H](CNC(=O)COCC(=O)O)C=C3C)[nH]c2c1	0.9%[88.5 µM]	-4.5%[70.6 µM]	i	i	-13.1%[174 µM]
Cc1ccc(-n2c(C3CCN(C(=O)c4cccc(C)c4)CC3)n[nH]c2=O)cc1	-11.3%	0.0%	-3.2%	i	u
